The whole screen tested about 330,000 compounds, of which about 590 (0.18%) were called active. This is one part of a sample in which actives are shown more often than they occur. Unmarked numbers belong to inactive results.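 Rule for the calls: active = superoxide response under a set limit, about three screen SD below normal (cut at about 65% in these data); inactive = the rest.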

The experiment can be described thus: reduction of superoxide in aged yeast, primary screen, HTS (AID 2690).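 Note: yeast aged for seven days with compound at 30 °C before DHE staining; 100% = average MFI of all compound-treated wells on the plate with controls excluded.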 Conditions: S. cerevisiae aged cells, superoxide DHE fluorescence; at 10 µM; hits give low values.
Consider `COc1ccc(CNC(=O)Cc2ccc(-c3ccccc3)cc2)cc1OC`, for which the superoxide response (% of plate mean) is 98.2%.

Turning to `COc1ccc2[nH]c(=O)c(CNc3ccc(C)c(C)c3)cc2c1`, the superoxide response (% of plate mean) was 96.3%. In the case of `CCOC(=O)NNC(=O)c1ccc(Cl)cc1`, the superoxide response (% of plate mean) is 96.8%. As for `N#Cc1cccc(NC(=O)CN2CCCCCC2)c1`, the figure is 94.7%; as for `NC(=S)Nc1c(Cl)cccc1Cl`, 46.6% (active). On to `O=C1/C(=C/c2ccc(F)cc2)SC(=S)N1NS(=O)(=O)c1ccccc1`, for which the superoxide response (% of plate mean) was 107%. Consider `CCCC1NC(=S)NC(C)=C1C(C)=O` (stereo not drawn), for which the superoxide response (% of plate mean) is 92.8%. As for `C/C(CC(=O)NC(C)c1ccccc1)=N\NC(N)=S` (stereo not drawn), the figure is 105%; as for `COc1ccc(C2=Nc3cc(C)ccc3OC2)cc1`, 99.1%. Consider `CCOC(=O)C1=CN(Cc2ccc(Br)cc2)S(=O)(=O)N(C)C1C` (stereo not drawn), for which the superoxide response (% of plate mean) was 105%. `CC(=O)C[C@@H](O)CC(=O)[C@H]1OC(=O)CCCCCCc2ccccc21`: the superoxide response (% of plate mean) was 62.5% (active).

With `COc1cc(C(=S)N2CCOCC2)cc(OC)c1OC(=O)c1cc([N+](=O)[O-])c(C)c([N+](=O)[O-])c1`, the superoxide response (% of plate mean) is 113%. Consider `CCN(CC)S(=O)(=O)c1cc([N+](=O)[O-])ccc1NNC(=O)Nc1ccccc1`, for which the superoxide response (% of plate mean) was 101%.

`Cc1ccc(-c2nc(CSCC(=O)NC3CCN(Cc4ccccc4)CC3)c(C)o2)cc1`: the superoxide response (% of plate mean) was 58.7% (active). With `CC(=O)c1ccc(N2CCN(C(=O)c3ccc4nc[nH]c4c3)CC2)cc1`, the superoxide response (% of plate mean) is 112%. As for `COc1cc(C(=O)NCc2ccc(-n3cccc3)cc2)cc(OC)c1OC`, the figure is 99.9%; as for `CCC(C(=O)OCC(=O)Nc1c(Cl)cc(Cl)cc1Cl)c1ccccc1` (stereo not drawn), 101%; as for `COc1cccc(N(Cc2nnc3n2CCCCC3)C(=O)Nc2ccccc2F)c1`, 107%. As for `Cc1c(NC(=O)CN(C)CC(=O)Nc2ccc(F)c(F)c2F)c(=O)n(-c2ccccc2)n1C`, the figure is 91.2%; as for `CCc1ccccc1NC(=O)CN(C)C(=O)c1cc(C2CC2)nn1-c1ccccc1`, 117%. In the case of `COc1ccc(NS(=O)(=O)c2ccc(O)c(C(=O)OCC(=O)NC3CCCCC3)c2)cc1` it was 93.5%; in that of `Cn1c(Nc2ccccc2)cc(=O)n(C)c1=O`, 33.4% (active); in that of `COc1ccc(OCCCC(=O)OC(C)C(=O)Nc2ccccc2[N+](=O)[O-])cc1` (stereo not drawn), 95.2%. On to `COc1ccc(NC(=O)c2cc([N+](=O)[O-])ccc2NC(=O)CNC2CCCCC2C)c(OC)c1` (stereo not drawn), for which the superoxide response (% of plate mean) is 111%.

Regarding `O=[N+]([O-])/C(N=Nc1ccccc1)=N\Nc1ccccc1`, the superoxide response (% of plate mean) is 102%.

Turning to `Cc1ccc2cccc(S(=O)(=O)N3CCN(c4ccccc4F)CC3)c2n1`, the superoxide response (% of plate mean) is 61.4% (active). As for `OCCC1CN(Cc2cnc(-c3ccccc3)s2)CCN1CCc1ccccc1` (stereo not drawn), the figure is 88.7%; as for `O=C1CCCCC1C(=O)c1ccccc1` (stereo not drawn), 88.5%; as for `COc1cccc(NC(=O)NCCN2CCCCC2)c1`, 34.4% (active). In the case of `Cc1csc2ncc(C(=O)N(Cc3ccccc3)c3ccccn3)c(=O)n12` it was 92.8%; in that of `Cc1ccc(-c2nc(CS(=O)CC(=O)NC3CCCC3)c(C)o2)cc1` (stereo not drawn), 108%; in that of `Cc1cc(OCc2cc(C(=O)NCc3cc(C(C)C)no3)no2)cc(C)c1Cl`, 111%. As for `O=C(O)c1ccccc1-c1ccccc1C(=O)NCCc1ccccc1`, the superoxide response (% of plate mean) was 108%. Regarding `COc1ccc(C(C)C)cc1S(=O)(=O)Nc1ncn[nH]1`, the superoxide response (% of plate mean) was 87.8%. In the case of `Cc1cc2c(C)nc(N/N=C/c3ccccc3)nc2o1` it was 97.9%; in that of `Cc1ccccc1NC(=O)NCC1CCN(Cc2cccc(Cl)c2)CC1`, 36.3% (active); in that of `COc1ccc(CNC(=O)C2CC(c3ccc(C(F)(F)F)cc3)=NO2)cc1` (stereo not drawn), 103%. In the case of `COc1ccc(/C=C/CN2CCCC(C(=O)c3cc(F)ccc3F)C2)cc1` (stereo not drawn) it was 100%; in that of `C=C(C)CNC(=O)c1ccc(OC2CCN(C(=O)COC)CC2)cc1`, 103%. In the case of `Clc1nc(NC2CCCC2)nc(N2CCOCC2)n1` it was 104%.

In the case of `Cc1c2cn[nH]c(=O)c2c(C)n1Cc1ccc(F)cc1`, the superoxide response (% of plate mean) is 86.5%. As for `CSc1sc(C(=O)NNC(=O)c2ccc(Cl)cc2)c2c1C=CCC2`, the figure is 61.9% (active); as for `Cc1ccc(NC(=O)CN2CCC3(O)CCCCC3C2c2ccc3c(c2)OCO3)c(C)c1` (stereo not drawn), 95%.

(Values after PubChem BioAssay AID2690 (NMMLSC, 2010).)
